Results as given in PubChem BioAssay (NCI).
About 83,000 compounds went through this panel and 20% of them were active in at least one assay; those are over-represented in the sample as a whole.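 In brief: 96-well plates, 48 h treatment, single concentration, percent growth endpoint.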 A number with no mark means an inactive call. The source made the active and inactive calls. Rule for the calls: active = growth percent below 10; inactive = the rest.

Tests used:
Assay in all cases: NCI-60 one-dose screen, 48 h (100 = growth as untreated, 0 = no growth, -100 = all killed)
Conditions in all cases: 10 µM unless noted
[1] = system: NCI-H23 lung
[2] = system: NCI-H226 lung
[3] = system: NCI-H322M lung
[4] = system: HOP-62 NSCLC
[5] = system: NCI-H460 lung
[6] = system: HOP-92 NSCLC
[7] = system: NCI-H522 lung
[8] = system: A549/ATCC NSCLC
[9] = system: 786-0 renal
[10] = system: COLO 205 colon
[11] = system: DU-145 prostate
[12] = system: K-562 leukemia
[13] = system: MALME-3M melanoma
[14] = system: MDA-MB-231 breast
[15] = system: RXF 393 renal
[16] = system: SF-268 CNS
[17] = system: SF-295 CNS
[18] = system: SF-539 CNS
[19] = system: UACC-257 melanoma
[20] = system: M14 melanoma

| Structure (SMILES) | growth [1] | growth [2] | growth [3] | growth [4] | growth [5] | growth [6] | growth [7] | growth [8] [%] | growth [9] | growth [10] | growth [11] | growth [12] | growth [13] | growth [14] | growth [15] | growth [16] | growth [17] | growth [18] | growth [19] | growth [20] |
| --- | --- | --- | --- | --- | --- | --- | --- | --- | --- | --- | --- | --- | --- | --- | --- | --- | --- | --- | --- | --- |
| Cc1oc2c(C(=O)N/N=C\c3ccc(O)cc3O)c[nH]c2c1C | 40.7% | 28.8% | 26.3% | 20.9% | 4.29% (active) | 13.4% | 16.1% | 12.7 | 5.43% (active) | 8.96% (active) | -33.5% (active) | 11.2% | 5.32% (active) | 30.3% | 39.3% | 7.45% (active) | 12.3% | 9.86% (active) | 17.8% | -13.8% (active) |
| O=C1CCC(=O)CC1 | 103% | 101% | 110% | 102% | 104% | 87.4% | 91.2% | 91.4 | 104% | 115% | 110% | 96.7% | 110% | 105% | 113% | 98.8% | 101% | 95.3% | 89.4% | 98.1% |
| C=CCN1C(=O)c2cccc3c(-c4ccc5c(c4)ncn5C4CCCCC4)ccc(c23)C1=O | 50.5% | 44.8% | 93.9% | 67.1% | 58.2% | 32.4% | 52% | 58.3 | 58.8% | 47% | 72.5% | 26.2% | 56% | 57.1% | 110% | 72.4% | 44.5% | 71.4% | 44.6% | 50% |
| Cc1cc(C2(c3ccc(O)c(C)c3)OS(=O)(=O)c3ccccc32)ccc1O | 101% | 97.9% | 103% | 107% | 103% | 78.6% | 115% | 101 | 112% | 96.3% | 122% | 104% | 91.7% | 102% | 98.5% | 112% | 105% | 99% | 100% | 99.9% |
| C[C@H](NC(=O)c1c(N)nn2cccnc12)c1cc2cccc(C#Cc3cnn(C)c3)c2c(=O)n1-c1ccccc1 | 40.9% | 70.3% | 53.6% | 11.8% | 30.4% | 9.5% (active) | 14.1% | 20.3 | 19.1% | -11.7% (active) | 34.6% | 17.4% | 50.1% | 37.8% | -16% (active) | 25.3% | 11.6% | 21.7% | 39.1% | 29.5% |
| C[C@@H]1COC(Nc2ccc3ncnc(Nc4ccc(OCc5nccs5)c(Cl)c4)c3c2)=N1 | 46.8% | 17.1% | 20.1% | 17.5% | 57.9% | 10.3% | 2.8% (active) | 40.3 | 50% | -9.99% (active) | 36.1% | 22.6% | 38% | 42.8% | 49.1% | 46.5% | 18.9% | 65.5% | 48.3% | 19.5% |
| O=C(O)c1ccc2c(c1)nc(Nc1cccc(Cl)c1)c1ccncc12 | 2.72% (active) | 3.78% (active) | -25.5% (active) | -1.83% (active) | 14.7% | -20.3% (active) | -35.7% (active) | 27.8 | 17.5% | -16.8% (active) | 33.7% | 8.63% (active) | -10.2% (active) | 3.58% (active) | -9.7% (active) | 14.8% | 6.7% (active) | -23.8% (active) | -7.85% (active) | -0.117% (active) |
| CN(C)CCn1c(=O)c2c3cc4c(cc3n(CCN(C)C)c2c2ccc(Cl)cc21)OCO4 | 36.9% | 55% | 49.1% | 26.3% | 12.7% | 65.9% | 44.5% | 31.7 | 61.1% | 27% | 60.6% | -17.8% (active) | 78.7% | 31.6% | 57.9% | 32% | 32.5% | 69.9% | 71.6% | 50.5% |
